Screening data (PubChem)
BCLXL inh – inhibitors of human Bcl-xL, primary screen, biochemical, fluorescence polarization, HTS; GST-Bcl-xL / FITC-Bim BH3 peptide fluorescence polarization; inhibition, % at 10.9 µM; 0.7% of 320,000 active; AID 2129, 2009;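 active = inhibition above the mean of all tested compounds plus 3 SD, cutoff set per campaign, cut at about 30% in these data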;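 also: 0% = DMSO wells and 100% = unlabeled Bim-BH3 peptide competitor; inhibitors lower millipolarization by displacing the labeled peptide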
GLD-1 TGE inh – GLD-1/TGE RNA complex disruptors, primary screen, biochemical, fluorescence polarization; purified GLD-1 + fluorescein TGE RNA; Female germline-specific tumor suppressor gld-1 (Caenorhabditis elegans), Q17339; inhibition, % at 5.96 µM; 0.44% of 320,000 active;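 active = percent inhibition above a per-plate cutoff, the plate mean of test compounds plus 3 SD, cut at about 30% in these data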;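 also: 0% = DMSO wells with GLD-1 and probe and 100% = wells lacking GLD-1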
EBV gp42 inh – Epstein-Barr virus gp42 inhibitors, primary screen, biochemical, uHTS, fluorescence polarization. Fluorescence polarization binding assay, mP read-out. 0.42% of 220,000 active. inhibition, % (tested at 21.74 µM); in the data active = inhibition above about 50%
eLon inh – inhibitors of E. coli Lon protease, primary screen, biochemical, fluorescence polarization; P0A9M0; purified E. coli Lon protease; inhibition, % at 7.94 µM; 0.42% of 360,000 active; AID 602123, 2011; in the data active = inhibition above about 13%, passing the limit was not always enough;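 also: 0% = enzyme with probe and DMSO and 100% = no enzyme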
Target sequence (P0A9M0 whole entry, looked up): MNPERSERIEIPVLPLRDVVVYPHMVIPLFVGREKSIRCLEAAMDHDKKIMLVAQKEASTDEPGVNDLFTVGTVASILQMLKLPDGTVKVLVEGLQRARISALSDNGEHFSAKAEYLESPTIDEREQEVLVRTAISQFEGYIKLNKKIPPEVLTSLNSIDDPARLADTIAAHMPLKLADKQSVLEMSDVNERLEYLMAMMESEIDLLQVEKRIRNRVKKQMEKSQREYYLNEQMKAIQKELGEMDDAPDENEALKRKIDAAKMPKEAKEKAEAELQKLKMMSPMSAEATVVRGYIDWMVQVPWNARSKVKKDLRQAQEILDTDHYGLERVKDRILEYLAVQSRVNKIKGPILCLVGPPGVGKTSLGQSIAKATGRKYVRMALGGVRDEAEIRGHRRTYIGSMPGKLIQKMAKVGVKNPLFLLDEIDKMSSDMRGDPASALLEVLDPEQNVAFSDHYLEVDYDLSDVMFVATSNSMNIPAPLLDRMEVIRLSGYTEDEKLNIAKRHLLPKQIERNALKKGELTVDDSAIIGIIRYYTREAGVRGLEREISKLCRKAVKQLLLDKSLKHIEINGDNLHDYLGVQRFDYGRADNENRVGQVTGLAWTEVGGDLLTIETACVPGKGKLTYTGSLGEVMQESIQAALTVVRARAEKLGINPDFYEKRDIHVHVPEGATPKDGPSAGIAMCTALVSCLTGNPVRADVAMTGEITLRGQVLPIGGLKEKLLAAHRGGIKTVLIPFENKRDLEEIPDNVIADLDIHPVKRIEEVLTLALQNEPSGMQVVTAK
MCL1-BIM inh – inhibitors of MCL1 binding to BIM-BH3, primary screen, biochemical, fluorescence polarization; Induced myeloid leukemia cell differentiation protein Mcl-1 (Homo sapiens), Q07820; GST-MCL1 / FITC-Bim-BH3 fluorescence polarization; inhibition, % at 10.9 µM; 0.68% of 320,000 active; AID 2057, 2009;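 active = inhibition above the mean inhibition of all tested compounds plus 3 SD, set per campaign, cut at about 40% in these data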;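 also: 0% = DMSO wells and 100% = unlabeled Bim-BH3 peptide control; higher means more loss of mP so more displacement of Bim peptide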
MEX-5 binding – MEX-5 zinc finger RNA-binding disruptors – biochemical, C. elegans, fluorescence polarization, MLPCN library, primary screen; MEX-5/FITC-TCR2 RNA binding; hits give low values; activity score (negative = inhibition of binding), % at 10 µM; 0.38% of 300,000 active; AID 1832, 2009;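 active = inhibition past about -25% in most replicates, and total fluorescence under double the plate's negative control median, limit read from the data; inconclusive = replicates evenly split on the limit, or fluorescence at least double controls; inactive = too little inhibition in most replicates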;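 also: 0% = DMSO and -100% = 5 µM competing unlabeled TCR2 RNA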
An asterisk follows results filed as active; ? = inconclusive; . = no result shown. Most compounds without a hit are left out; they make up all but 1.5% or so of the library.

SMILES	BCLXL inh	GLD-1 TGE inh	EBV gp42 inh	eLon inh	MCL1-BIM inh	MEX-5 binding
COCCCN1C(=O)C(CC(=O)NCCCCc2ccccc2)CC(C(=O)N2CCOCC2)=C1C (centres undefined)	.	.	.	-3.7	.	.
COc1cc(C(=O)NC(=S)Nc2ccc([N+](=O)[O-])cc2C)cc(OC)c1OC	3.8	3.0	-7.8	1.3	14.8	-0.9
Cc1ccc(C)n1-c1cc(S(=O)(=O)N2CCOCC2)ccc1N1CCCC1	18.2	1.4	95.5*	-2.7	17.6	-1.8
O=C1CCC/C(=N/NC(=O)c2sc3ccccc3c2Cl)C1	1.9	103.0*	-71.2	-71.4	-31.9	-27.5*
CCOc1ccc(NC(=O)[C@@H]2CCC(=O)N2C2OC(=O)c3ccccc32)cc1 (some centres undefined)	8.3	-5.5	.	-6.0	8.7	-2.5
COc1ccc(OC)c(N(CC(=O)NCc2ccccn2)S(C)(=O)=O)c1	1.6	-5.1	-11.0	31.0*	0.3	0.8
Cc1ccc2nc(SCC(=O)Nc3ccccc3N3CCOCC3)c(C#N)cc2c1	0.0	-10.7	50.2*	-9.6	0.3	0.0
COC(=O)CCC(=O)OC1(C)C(=O)C2=CN(CCCCO)C(c3ccc(OC)cc3)=CC2=C(Br)C1=O (centres undefined)	31.7*	26.0	.	.	40.2*	-17.9
Cc1ccc(C)c(-n2cc(CNCCc3cnccn3)c(-c3ccccc3)n2)c1	1.8	-3.4	2.2	38.6*	-1.6	-0.3
N=c1c(C(=O)NC2CCCC2)cc2c(=O)n3ccccc3nc2n1C1CCCC1	7.5	5.3	-11.2	-6.7	6.5	-18.7
COc1ccccc1N(CC(=O)NC1CCCC1)C(=O)CCC(=O)Nc1cc(C)on1	3.5	8.5	3.8	5.5	1.9	-3.3
CN(N=Nc1ccc([N+](=O)[O-])cc1)c1ccccc1	4.5	8.8	81.9*	1.1	5.9	-58.1*
CCOC(=O)C1CCCN(C(=O)C2COc3ccccc3O2)C1 (centres undefined)	.	.	.	1.3	.	.
CCNc1nc(NCC)nc(Oc2ccc(C(=O)OC)cc2)n1	2.0	-3.7	-17.0	-20.1	-1.3	-0.7
COc1ccc(N2C(=O)[C@@H]3[C@H](C2=O)[C@H]2c4ccccc4C=CN2[C@@H]3C(=O)Nc2ccccc2)cc1	-33.2	-12.1	-12.7	-92.0	-49.9	.
Cc1ccc2[nH]c3c(c2c1)CN(C(=O)CN1CCN(c2cccc(C)c2C)CC1)CC3	37.6*	30.7	19.0	13.0	25.2	3.3
CC1CCN(CCCCOc2ccccc2[N+](=O)[O-])CC1	5.0	9.8	-4.5	-5.6	5.8	-1.5
CC(C)(C)C(=O)c1sc2nc(-c3cccs3)cc(C(F)(F)F)c2c1N	19.9	-28.1	9.2	-10.5	-0.4	-74.0*
COc1cc(/C=N/c2oc(-c3ccccc3)cc2C#N)ccc1O	-0.2	0.5	57.3*	-7.5	-7.2	?
Cc1cc(C)c(S(=O)(=O)N2CCCC(C(=O)NCc3ccccn3)C2)c(C)c1 (centres undefined)	5.2	1.8	.	3.0	13.1	0.7
Cc1ccc(N2C(=O)[C@@H]3[C@H](C2=O)C2c4ccccc4C=CN2[C@@H]3C(=O)c2ccco2)cc1 (some centres undefined)	.	.	53.8*	9.1	.	.
Cc1ccc2nc(N(CCCN(C)C)C(=O)c3ccc(S(=O)(=O)N4CCCCCC4)cc3)sc2c1	-4.1	-3.5	.	-5.6	-8.5	-0.1
O=C(Nc1ccccc1F)c1coc(=O)c(Br)c1	4.1	-1.8	3.6	1.2	1.3	-55.9*
CCOc1cc(Br)c(/C=C2/C(=O)N(C)C(=S)N2CC(=O)OC)cc1OC	6.4	-5.5	-6.4	-3.1	3.5	-31.8*
CN1CCc2c(sc(/N=C/c3ccco3)c2C(N)=O)C1	46.5*	8.3	-20.4	-1.8	45.6*	-9.9
SMILES	BCLXL inh	GLD-1 TGE inh	EBV gp42 inh	eLon inh	MCL1-BIM inh	MEX-5 binding
O=C(COc1ccc(S(=O)(=O)N2CCCC2)cc1Cl)NCc1cccnc1	1.3	-2.9	.	-0.2	-1.5	0.8
Cn1cc(S(=O)(=O)N2CCN(c3ccccc3F)CC2)c(=O)n(C)c1=O	-0.3	-1.8	-10.5	6.9	1.5	2.4
COC(=O)CCCC1=CC2=CC(=O)C(C)(O)C(=O)C2=CO1 (centres undefined)	22.6	23.8	.	.	29.9	-38.7*
Cc1cccn2c(=O)c3cc(C(N)=S)c(=N)n(CCCN4CCOCC4)c3nc12	32.5*	-5.3	2.4	-3.1	33.9	-13.0
CC1=CC(=C(C#N)c2nc3ccccc3s2)C=C(C)N1Cc1ccco1	1.0	4.0	157.4*	-13.9	-8.0	-2.7
N#C/C(=C\c1ccccc1[N+](=O)[O-])C(=O)NCc1ccccc1	33.9*	30.0	-3.9	19.3	39.1	-1.4
CNC(=O)C[C@H]1C(=O)N(c2ccc(OC)cc2)C[C@@H]1CSC	.	.	.	-2.5	.	.
O=C(NCCCc1nc2ccccc2[nH]1)c1ccc(F)cc1	0.2	-4.6	-1.2	-10.4	5.3	0.0
N#C/C(=C\c1cccnc1)C(=O)Nc1ccccc1[N+](=O)[O-]	34.1*	23.9	.	-0.6	36.4	-0.4
O=C(c1cnn2c(C(F)(F)F)cc(-c3cccs3)nc12)N1CCN(C(c2ccccc2)c2ccccc2)CC1	85.1*	2.4	-7.7	-0.2	-1.4	0.7
Fc1ccccc1NC(=S)NCCc1cccc(Cl)c1	.	.	.	12.6	.	.
CS(=O)(=O)c1ccc(-c2csc(-c3cccnc3)n2)cc1	31.5*	-2.3	.	-6.3	4.8	-2.3
COCCCn1c(=N)c(C(=O)NCc2ccc3c(c2)OCO3)cc2c(=O)n3cccc(C)c3nc21	.	.	.	3.7	.	.
Cc1ccc(NS(=O)(=O)c2ccc(C(=O)OCC(=O)NCC3CCCO3)cc2)cc1 (centres undefined)	2.7	1.2	1.7	-1.9	3.8	0.0
Cc1c(C)c2cc(Cl)c(O)c(CN(C)C)c2oc1=O	7.7	7.4	-4.8	0.8	10.6	-2.8
Cc1ccc2nc3c(cc(C(N)=S)c(=N)n3CCCOC(C)C)c(=O)n2c1	38.7*	11.9	-15.3	-12.9	39.1	-4.2
CCN(CC)c1ccc(C=C2C(=O)OC(C)(C(C)(C)C)OC2=O)cc1 (centres undefined)	-20.8	-5.0	.	-12.7	-38.4	-68.6*
COC(=O)CCC(=O)OC1(C)C(=O)C2=CN(Cc3ccc4c(c3)OCO4)C(c3ccc(OC)cc3)=CC2=C(Br)C1=O (centres undefined)	11.6	-0.6	.	-0.9	5.8	-2.0
Fc1cccc(Cc2c(-c3ccccc3)nc3c(Cl)cc(C(F)(F)F)cn23)c1	.	.	.	-4.1	.	.
O=C(NCCCN1CCOCC1)c1cc(Cl)ccc1OCc1ccccc1	5.6	2.5	.	1.1	9.2	-1.1
C[C@H](O)[C@H](O)[C@H]1CNc2nc(N)[nH]c(=O)c2N1	32.8*	20.2	.	6.1	28.1	-11.1
CCN(CC)C(=O)c1sc2nc(-c3cccs3)cc(-c3ccc(Cl)cc3)c2c1N	-0.6	-16.2	85.8*	11.3	-19.0	0.6
CN1CCc2c(sc(NC(=O)c3ccc4ccccc4c3)c2C(N)=O)C1	-17.1	-48.1	.	-150.6	-29.1	-92.4*
